Laboratory results published in PubChem BioAssay AID588726 (The Scripps Research Institute Molecular Screening Center, 2011).
About 8,200 (2.3%) of roughly 360,000 compounds were called active. Only a selection was taken, and actives are over-represented in it overall. Unmarked numbers belong to inactive results. No stated cut-off is given here; in the data, active means inhibition above about 27%; inactive means the rest.

What follows are molecules tested against Fructose-bisphosphate aldolase (Mycobacterium tuberculosis (strain ATCC 25618 / H37Rv)) (UniProt P9WQA3) (assay: M. tuberculosis aldolase activity blockers – biochemical, fluorescence, strain H37Rv, primary screen (AID 588726;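 further: 0% = vehicle and 100% = reference inhibitor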)). Conditions: purified M. tuberculosis FBA, fluorescence read-out, at 1 µM, hits give high values.
Sequence of Fructose-bisphosphate aldolase (Mycobacterium tuberculosis (strain ATCC 25618 / H37Rv)) (P9WQA3 whole entry, looked up): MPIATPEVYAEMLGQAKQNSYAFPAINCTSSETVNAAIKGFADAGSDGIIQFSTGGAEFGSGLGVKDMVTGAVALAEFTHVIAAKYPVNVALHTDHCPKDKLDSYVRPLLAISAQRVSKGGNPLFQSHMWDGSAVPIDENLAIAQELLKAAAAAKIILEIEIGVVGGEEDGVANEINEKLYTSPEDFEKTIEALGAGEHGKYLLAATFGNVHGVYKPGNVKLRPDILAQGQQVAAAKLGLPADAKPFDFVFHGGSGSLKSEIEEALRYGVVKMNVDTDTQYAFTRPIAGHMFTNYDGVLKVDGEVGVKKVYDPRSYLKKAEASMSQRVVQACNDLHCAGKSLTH
In the case of `Cc1ccsc1C1C(C#N)=C(N)OC2=C1C(=O)CC(C)(C)C2` (stereo unspecified), the inhibition is reported as 5.8%. `CCOC(=O)CSc1nc(N2CCOCC2)c2c(c1C#N)CC(C(C)C)OC2` (stereo unspecified) gave an inhibition of 0.67%. For `COCCCn1c(SCC(=O)NC2CCCC2)nnc1-c1ccccc1`, the inhibition was -5.58%. Molecule `CCCCn1c(SCc2ncc(-c3ccccc3)o2)nc2cc(S(N)(=O)=O)ccc21` has an inhibition of -3.35%. `O=S(=O)(NCCSc1ccccn1)c1ccc(Cl)cc1` gave an inhibition of -1.18%. `C/C(=N\NC(=S)NC(C)C)c1ccc(C(C)(C)C)cc1` was tested, and the inhibition was 2.12%. `CNc1ccc(SC#N)cc1` was tested, and the inhibition was 2.17%. `CCC12CN3CC(CC)(CN(C1)C31C(=O)N(C)c3ccc(C)cc31)C2=O` (stereo unspecified) gave an inhibition of -4.48%. With `O=C1COc2ccc(NC(=O)N3CCN(c4ccc(F)cc4)CC3)cc2N1` the inhibition was 1.24%. For `C=CCn1c(CCNC(=O)c2ccccc2F)nnc1SCC(=O)Nc1ccc(OC)cc1`, the inhibition was 43.4% (active). Molecule `O=C1C=C(c2ccccc2)CCC1` has an inhibition of 3.76%. With `Cc1nn(C)c(Oc2ccccc2)c1CCNS(=O)(=O)c1ccc(F)cc1` the inhibition was 28.7% (active). For `C/C(=N\NC(=O)c1ccc(CSc2nc(C)cc(C)n2)cc1)C1CCCCC1`, the inhibition was -4.8%. Molecule `COc1ccccc1OCC(=O)OCc1cc(-c2ccco2)on1` has an inhibition of 2.93%. `CCOc1ccc2nc(C(=O)N3CCCC(C)C3)sc2c1` (stereo unspecified) was tested, and the inhibition was 0.22%. Molecule `CC(C)C(=O)N1CCC2(CC1)Oc1ccc(F)cc1C(=O)C21CC(c2ccccc2)=NO1` (stereo unspecified) has an inhibition of 4.59%. Molecule `COc1ccc(-c2c(C(C)=O)c(C)nc3sc4c(=O)n(-c5ccc(C)cc5)nnc4c23)cc1` has an inhibition of 3.94%. `O=C(CSc1nnc(-c2ccncc2)o1)NCc1ccc(Cl)cc1` gave an inhibition of -1.06%. For `Cc1ccc(S(=O)(=O)N(C)c2nc3ccccc3n3c(C(C)C)nnc23)cc1`, the inhibition was -0.15%. In the case of `COc1ccc(-c2[nH]ncc2CN(C)Cc2cc(C)[nH]n2)c(F)c1`, the inhibition is reported as -3.53%. In the case of `CCC(=O)Nc1ccc2nn(-c3ccc(F)cc3)nc2c1`, the inhibition is reported as 102% (active). Work on `CCn1c(CSc2nc(C)cc(C)n2)nnc1SCC(N)=O` yielded an inhibition of -3.73%. Molecule `CC1CCCC(NC(=O)c2cc(-c3ccncc3)nc3ccccc23)C1C` (stereo unspecified) has an inhibition of 4%. In the case of `CC(C)n1ncc2c(C(=O)NCc3ccccc3CN(C)C)cc(C3CC3)nc21`, the inhibition is reported as 29.8% (active). Work on `CCCCCCCCCCCCN1[C@@H](CC(C)=O)c2cc(F)cc(F)c2S1(=O)=O` yielded an inhibition of -2.16%. `Cc1cc(OCC(=O)NCC(O)c2ccccc2)c2c(C)c(C)c(=O)oc2c1` (stereo unspecified) was tested, and the inhibition was 66.1% (active). Work on `O=S1(=O)CCOC[C@H](Cc2ccccc2)N1Cc1ccccc1Br` yielded an inhibition of -3.56%. In the case of `Fc1cnc(N2CCOCC2)nc1NCc1ccccc1`, the inhibition is reported as 15.4%. With `CC(NC(=O)COc1ccc(-c2ccccc2)cc1)C1CCCO1` (stereo unspecified) the inhibition was 0.11%. Molecule `O=C(NC1CC1)C(Cc1ccccc1)NS(=O)(=O)c1ccccc1F` (stereo unspecified) has an inhibition of 2.61%. With `O=c1[nH]cnc(O)c1C(c1ccc(F)cc1)c1c(O)nc[nH]c1=O` the inhibition was 1.39%. With `Cc1ccc2nnn(Cc3cccc(C(C)(C)C)c3O)c2c1` the inhibition was -1.49%. Work on `O=C(CSc1nnc(-c2ccncc2)n1C1CCCCC1)Nc1ccccc1` yielded an inhibition of -1.22%. `CN(C)c1cc(-c2ccc(F)cc2)oc(=O)c1Cl` was tested, and the inhibition was -2.58%. With `O=C(CN1C(=O)c2cccc3cccc1c23)Nc1ccccc1` the inhibition was 1.33%. `COc1ccc2c(c1)C(=C(C#N)C#N)C(=O)N2CCc1ccccc1` was tested, and the inhibition was 0.52%. Work on `C[C@@H](C(=O)Nc1ccc2ccccc2c1)[C@@H]1C[C@@]1(C)[C@@H](NC(=O)c1cccnc1)c1ccccc1` yielded an inhibition of -0.2%. With `CCCn1nc(NS(=O)(=O)c2ccc(F)cc2)c2cc3ccccc3nc21` the inhibition was 1.96%. Work on `CCOC(=O)[C@H]1[C@H]2COc3ccc(C)cc3[C@@H]2N2C(=O)CN(Cc3ccc(F)cc3)C(=O)[C@@]12C` yielded an inhibition of 0.55%. For `O=C(Cc1ccccc1)N1N=C(c2ccncc2)CC1(O)C(F)(F)F` (stereo unspecified), the inhibition was -4.28%. `CSc1ccc(CN2C(=O)NC3(CCCCCC3)C2=O)cc1` showed an inhibition of 6.55%. `CC/C(C)=N/Nc1nc2sc3c(c2c(=O)[nH]1)CC(C)(C)OC3` showed an inhibition of 21.5%. With `O=C1CCCN1CCCNC(=S)Nc1ccc(F)c(Cl)c1` the inhibition was -1.02%. `CCc1ccc(OCC(O)CN2CCN(CCO)CC2)cc1` (stereo unspecified) was tested, and the inhibition was -0.21%. With `Cc1cc(-c2ccccc2)nc(N2CCC(C(=O)NC34CC5CC(CC(C5)C3)C4)CC2)n1` the inhibition was 170% (active). With `COc1ccccc1CN1CCNC(=O)C1CC(=O)N(C)CC1CCOCC1` (stereo unspecified) the inhibition was 0.79%. In the case of `CCCc1cc(=O)oc2c(C)c(OCC(=O)Nc3ccccn3)ccc12`, the inhibition is reported as 14.2%. `COc1ccc(CCNC(=O)c2ccccc2-c2ccccc2C(=O)O)cc1OC` gave an inhibition of 2.28%. With `CC(C)C(=O)N1CCN(c2nc(-c3ccccc3)c3c(c2C#N)CC(C)(C)OC3)CC1` the inhibition was 18.4%. `CCCc1nc2oc3c(=O)[nH]cnc3c2c2c1COC(C)(C)C2` was tested, and the inhibition was 40.7% (active). For `Cc1c(CCC(=O)O)c(=O)oc2cc(OCc3ccc(Br)cc3)ccc12`, the inhibition was 46.6% (active). Work on `O=C(NCC(=O)N1CCN(c2ccccc2O)CC1)c1ccc2ccccc2c1` yielded an inhibition of 1.15%. `CC1CCN(C(=O)Cn2nnnc2CN2CCOCC2)CC1` gave an inhibition of -0.01%. In the case of `CN1CCn2cnc(C(=O)NCC(=O)OC(C)(C)C)c2C1=O`, the inhibition is reported as -1.37%. Work on `CCOc1ccc(S(=O)(=O)NCCSc2ccccc2)cc1` yielded an inhibition of 1.75%. Molecule `Cc1nc(N2CCOCC2)c2c(C)c(C(=O)Nc3ccc(C(F)(F)F)cc3)sc2n1` has an inhibition of 2.82%. `CC[C@@H](C)[C@H](NC(=O)CCc1c(C)c2cc3c4c(oc3c(C)c2oc1=O)CCCC4)C(=O)O` was tested, and the inhibition was 27.5% (active). `CN(CC(=O)NCCc1ccccn1)S(=O)(=O)c1ccc(Cl)cc1` was tested, and the inhibition was -1.58%. Molecule `CCNC(=O)CC1C(=O)N(c2ccc(F)cc2)C(=O)N1Cc1cccs1` (stereo unspecified) has an inhibition of -3.21%. `CCCS(=O)(=O)N1CCN(C(=O)c2cccs2)CC1` showed an inhibition of 3.16%. For `COc1cc(N2C(=O)CC3(CCCC3)CC2=O)cc(OC)c1OC`, the inhibition was 0.26%. Molecule `CC(C)c1ccc(S(=O)(=O)N2CCN(C(=O)c3ccc(N4CCCC4)c([N+](=O)[O-])c3)CC2)cc1` has an inhibition of -2.26%. `Cc1cc(NC(=O)/C=C/C(=O)N(CC(=O)NC2CCCC2)c2ccc(F)cc2)no1` was tested, and the inhibition was -1.71%. `O=C(C1CCCO1)N1CCC(c2nc3ccccc3[nH]2)CC1` (stereo unspecified) showed an inhibition of -0.87%. `O=c1oc2c(CN3CCCCC3)c(O)ccc2c2c1CCCCC2` was tested, and the inhibition was 502% [above what the read-out allows, likely interference] (active). Work on `COc1cccc(NS(=O)(=O)c2ccc(-c3coc(C)n3)cc2)c1` yielded an inhibition of -2.5%. For `O=C(Nc1ccccc1)c1ccccc1NC(=O)C(F)(F)F`, the inhibition was -0.1%. For `COc1ccc2ccn(C)c2c1`, the inhibition was 0%. `Cc1ccc(S(=O)(=O)N2CCN(C(=O)c3ccc(-n4cncn4)c([N+](=O)[O-])c3)CC2)cc1` gave an inhibition of -0.25%. `O=C(O)c1ccc(-n2nc(-c3ccccc3)c3ccccc3c2=O)cc1` gave an inhibition of 2.23%. For `COCCCNC(=O)CCc1nc2cccnc2n1Cc1ccc(OC)cc1`, the inhibition was -2.9%. In the case of `CCCCn1c(=S)[nH]c2ncccc2c1=O`, the inhibition is reported as 0.66%. `COc1ccc(C(C(=O)NC2CCCC2)N(CCCO)C(=O)Cn2nnc(-c3ccc(C)o3)n2)cc1` (stereo unspecified) gave an inhibition of 0.22%. With `Cc1cc(S(=O)(=O)c2cc3ccc(O)c(C)c3oc2=O)ccc1F` the inhibition was 72.4% (active). `COc1ccc(S(=O)(=O)N2CCC(C(=O)NCCC(=O)NCCc3cccc(F)c3)CC2)cc1` was tested, and the inhibition was 3.06%. With `NC(=O)COc1ccc2c3c(c(=O)oc2c1)CCCCC3` the inhibition was 114% (active). `COCc1cc(=O)oc2cc(NS(=O)(=O)c3ccc(C)cc3)ccc12` was tested, and the inhibition was 62.4% (active). In the case of `Cc1nc(-c2ccccc2)cn2c1nc1ccccc12`, the inhibition is reported as 119% (active). With `COc1cccc(CN2CCN(Cc3ccc4cccc(F)c4n3)CC2CCO)c1` (stereo unspecified) the inhibition was 2.17%. Work on `Cc1cc(C)nc(Nc2n[nH]c(-c3ccccc3N)n2)n1` yielded an inhibition of 15.2%. With `COc1ccc(NC(=O)C2C3C=CC(C3)C2C(=O)NCc2ccccn2)c(OC)c1` (stereo unspecified) the inhibition was 3.99%. `Cc1ccc(-c2nn(-c3ccccc3)cc2/C=C/C(=O)Nc2cccc(S(N)(=O)=O)c2)cc1` showed an inhibition of 2.47%. Molecule `CNC(=O)c1nnn(-c2ccccc2)c1C(=O)NC` has an inhibition of 3.79%. With `COC(=O)c1sc(-c2ccc(C(C)(C)C)cc2)cc1NC(=O)/C=C/C(=O)O` the inhibition was 1.9%. In the case of `COc1ccc(-c2cc3ccc(OCc4nn[nH]n4)cc3oc2=O)cc1`, the inhibition is reported as 734% [above what the read-out allows, likely interference] (active). With `COc1ccc(CN(C)C(=O)c2cc(-c3ccc(C)cc3C)nc3ccccc23)c(OC)c1OC` the inhibition was -0.53%. `COc1ccccc1CNC(=O)C1CCN(c2nc3ccccc3o2)CC1` gave an inhibition of 0.23%. `Cc1cccc(C)c1N1C(=O)CN(Cc2ccccc2)C1=S` was tested, and the inhibition was 3.51%. With `CNS(=O)(=O)c1cccc(C(=O)NC2CCCc3ccccc32)c1` (stereo unspecified) the inhibition was 5.34%. With `N#C[C@]1(S(=O)(=O)c2ccccc2)C[C@@H]2ON=C(c3cccc(Br)c3)[C@@H]2C1` the inhibition was 2.3%. For `CCc1nc2ccc(C(=O)N3CCN(c4cccc(Cl)c4)CC3)cc2nc1CC`, the inhibition was -5.44%.
